Drawing on PubChem BioAssay (NCATS), this text covers Potency for six compounds.

Assay [1] in a line: S16 Schwann cell PMP22 intronic element beta-lactamase assay (AID 624044; calls by dose curve; note: nearly all actives have a fitted effect of over 15% in size). The following applies: S16 rat Schwann cells, PMP22 element beta-lactamase FRET, 24 h; ratio activity, negative = inhibition: at 38.3 µM (top of the series). In a few lines: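 Rat S16 Schwann cells with beta-Lac driven by a PMP22 intronic element, compound-treated 24 h at 37 °C. LiveBLAzer FRET B/G read: 460 nm normalized to potassium clavulanate vs DMSO; 535 nm FRET as viability; concentration-effect curves classified.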

The subject of the next assay is AA1029. Nature of the assay: qHTS profiling for inhibitors of Plasmodium falciparum proliferation (AID 504749). Note: nearly all actives have a fitted effect of over 60% in size. The following applies: P. falciparum in erythrocytes, SYBR Green DNA, 72 h; series mostly up to 28.7 µM. In a few lines: (§1)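 Three-day growth assay of blood-stage parasites in erythrocytes (0.3% parasitemia, 2.5% hematocrit) at 37 C, 5% CO2, quantified by SYBR Green DNA staining after overnight detergent lysis.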
Background: Quantitative high-throughput screening tests each substance at several concentrations.

The subject of the next assay is AS120. The description is as above. The following applies: P. falciparum in erythrocytes, SYBR Green DNA, 72 h; series mostly up to 28.7 µM. The method, boiled down:
as §1

The subject of another assay is ATS189. Described as above. Particulars: P. falciparum in erythrocytes, SYBR Green DNA, 72 h; series mostly up to 28.7 µM. In a few lines:
as §1

A further assay relates to C2A. Described as above. The following applies: P. falciparum in erythrocytes, SYBR Green DNA, 72 h; series mostly up to 28.7 µM. In a few lines: as §1
In another assay the test system is CP194. The assay is described as above. Particulars: P. falciparum in erythrocytes, SYBR Green DNA, 72 h; series mostly up to 28.7 µM. The method, boiled down: as §1
The next assay concerns CP201. The assay is described as above. The following applies: P. falciparum in erythrocytes, SYBR Green DNA, 72 h; series mostly up to 28.7 µM. In a few lines: as §1
Another assay has as its system CP203. Described as above. Particulars: P. falciparum in erythrocytes, SYBR Green DNA, 72 h; series mostly up to 28.7 µM. The method, boiled down:
as §1

The test system of a further assay is CP217. Described as above. The following applies: P. falciparum in erythrocytes, SYBR Green DNA, 72 h; series mostly up to 28.7 µM. In a few lines: as §1
The next assay relates to CP237. Described as above. Particulars: P. falciparum in erythrocytes, SYBR Green DNA, 72 h; series mostly up to 28.7 µM. In a few lines: as §1
A further assay deals with CP250. The description is as above. The following applies: P. falciparum in erythrocytes, SYBR Green DNA, 72 h; series mostly up to 28.7 µM. The method, boiled down: as §1
The next assay deals with CP256. The description is as above. The following applies: P. falciparum in erythrocytes, SYBR Green DNA, 72 h; series mostly up to 28.7 µM. In a few lines:
as §1

Another assay concerns CP268. The assay is described as above. The following applies: P. falciparum in erythrocytes, SYBR Green DNA, 72 h; series mostly up to 28.7 µM. In a few lines: as §1
A further assay concerns CP297. Described as above. The following applies: P. falciparum in erythrocytes, SYBR Green DNA, 72 h; series mostly up to 28.7 µM. In a few lines: as §1
A further assay deals with CP305. The assay is described as above. Particulars: P. falciparum in erythrocytes, SYBR Green DNA, 72 h; series mostly up to 28.7 µM. The method, boiled down:
as §1

Another assay relates to CP325. The description is as above. The following applies: P. falciparum in erythrocytes, SYBR Green DNA, 72 h; series mostly up to 28.7 µM. In a few lines: as §1
The subject of a further assay is HB3. The description is as above. The following applies: P. falciparum in erythrocytes, SYBR Green DNA, 72 h; series mostly up to 28.7 µM. The method, boiled down: as §1
The test system of a further assay is PC15. The description is as above. Particulars: P. falciparum in erythrocytes, SYBR Green DNA, 72 h; series mostly up to 28.7 µM. In a few lines: as §1
The test system of another assay is TAB109. The assay is described as above. Particulars: P. falciparum in erythrocytes, SYBR Green DNA, 72 h; series mostly up to 28.7 µM. The method, boiled down: as §1
A further assay deals with PC49. The assay is described as above. The following applies: P. falciparum in erythrocytes, SYBR Green DNA, 72 h; series mostly up to 28.7 µM. In a few lines:
as §1

Records with an inconclusive call do not appear. Activity calls are given as the source filed them. Unless noted, calls come from the whole dose curve; as a rule, active = well fitted inhibition curve with a large enough effect; inconclusive = small, poorly fitted or top-dose-only effect; inactive = flat fitted curve, though single readings scatter.
Potency is the fitted concentration of half-maximal effect.

As for `CCCCC(=O)OCC(=O)[C@]1(O)Cc2c(O)c3c(c(O)c2[C@H](OC2CC(NC(=O)C(F)(F)F)C(O)C(C)O2)C1)C(=O)c1c(OC)cccc1C3=O` (stereo not given in full), the Potency in [1] was 2510 nM (active); in the assay on AA1029 it was 2000 nM (active); in the assay with AS120, 2000 nM (active); with ATS189, 3160 nM (active); in the assay on C2A, 2000 nM (active); in the assay on CP194 it was 3010 nM (active). Further, the Potency is 4780 nM (active) with CP201; 1690 nM (active) in the assay on CP203; 3160 nM (active) in the assay on CP217; 1580 nM (active) in the assay with CP237; 2510 nM (active) in the assay on CP250; 2000 nM (active) in the assay on CP256. In addition, the Potency is 5360 nM (active) with CP268; 1510 nM (active) in the assay with CP297; 4780 nM (active) in the assay on CP305; 3380 nM (active) in the assay on CP325; 2510 nM (active) with HB3; 3550 nM (active) in the assay on PC15. In addition, in the assay on TAB109, the Potency was 2000 nM (active).

On to `CO[C@H]1C[C@@H]2CC[C@@H](C)[C@@](O)(O2)C(=O)C(=O)N2CCCC[C@H]2C(=O)O[C@H]([C@H](C)C[C@@H]2CC[C@@H](O)[C@H](OC)C2)CC(=O)[C@H](C)/C=C(\C)[C@@H](O)[C@@H](OC)C(=O)[C@H](C)C[C@H](C)/C=C/C=C/C=C/1C`, for which, in assay [1], the Potency entry is “inactive”. The Potency is 2510 nM (active) in the assay on AA1029; 1780 nM (active) with AS120; 3550 nM (active) with ATS189; 3550 nM (active) with C2A; 3380 nM (active) in the assay on CP194; 6010 nM (active) in the assay on CP201. In addition, the Potency is 1690 nM (active) in the assay on CP203; 3160 nM (active) in the assay with CP217; 5010 nM (active) with CP237; 3550 nM (active) in the assay with CP250; 4470 nM (active) in the assay with CP256; 4780 nM (active) in the assay on CP268. The Potency with CP297 was 4260 nM (active); in the assay on CP305, 6750 nM (active); in the assay on CP325, 5360 nM (active); with HB3, 8910 nM (active); in the assay with PC15, 3980 nM (active); in the assay on PC49 it was 10000 nM (active). Also, in the assay on TAB109, the Potency is 2240 nM (active).

For the compound `CC[C@H](C)[C@H]1O[C@]2(CC[C@@H]1C)C[C@@H]1C[C@@H](C/C=C(\C)[C@H](O[C@@H]3C[C@H](OC)[C@H](O[C@@H]4C[C@H](OC)[C@@H](O)[C@H](C)O4)[C@H](C)O3)[C@@H](C)/C=C/C=C3\CO[C@@H]4[C@H](O)C(C)=C[C@@H](C(=O)O1)[C@]34O)O2`, the Potency with AA1029 is 1000 nM (active); in the assay with AS120, 1000 nM (active); with ATS189, 891 nM (active); with C2A, 1410 nM (active); with CP194, 1350 nM (active); in the assay on CP201, 1510 nM (active). Also, the Potency in the assay on CP203 is 1510 nM (active); in the assay on CP217 it was 794 nM (active); in the assay on CP237, 2240 nM (active); in the assay on CP250, 891 nM (active); with CP256, 708 nM (active); in the assay with CP268, 1690 nM (active). Besides, the Potency in the assay with CP297 is 1510 nM (active); in the assay on CP305, 1690 nM (active); in the assay with CP325 it was 1350 nM (active); in the assay with HB3 it was 2000 nM (active); in the assay on PC15, 2820 nM (active); in the assay with TAB109, 1260 nM (active).

Turning to `O=C(O)c1ccc(N[C@@H]2OC[C@@H](O)[C@@H](O)[C@@H]2O)cc1`, the Potency entry in the assay with AA1029, in the assay on AS120, with ATS189, in the assay on C2A, in the assay with CP194 and in the assay on CP201 was “inactive” throughout. In addition, the Potency result in the assay on CP203, in the assay with CP217, in the assay with CP237, with CP250, in the assay with CP256 and in the assay on CP268 was “inactive” each time. The Potency result in the assay on CP297, with CP305, in the assay on CP325, in the assay with HB3, in the assay on PC15 and in the assay with PC49 was “inactive” in each case. Also, the Potency entry in the assay with TAB109 is “inactive”.

`CO/N=C(/C(=O)N[C@@H]1C(=O)N2C(C(=O)O)=C(CSc3cnns3)CS[C@H]12)c1csc(N)n1`: the Potency entry (in assay [1]; in the assay on AA1029; with AS120; with ATS189; in the assay on C2A; in the assay on CP194) was “inactive” throughout. The Potency entry with CP201, in the assay with CP203, in the assay with CP217, with CP237, in the assay with CP250 and in the assay on CP256 was “inactive” throughout. In addition, the Potency entry in the assay with CP268, with CP297, with CP305, in the assay on CP325, in the assay with HB3 and in the assay with PC15 was “inactive” each time. Also, in the assay on PC49, the Potency entry is “inactive”.

Consider `CC1OC(OCC2OC(Oc3c(-c4ccc(OCCO)c(OCCO)c4)oc4cc(OCCO)cc(O)c4c3=O)C(O)C(O)C2O)[C@@H](O)C(O)C1O` (stereo not given in full), for which the Potency result (in [1]; in the assay with AA1029; with AS120; with ATS189; in the assay on C2A; in the assay with CP194) was “inactive” each time. Also, the Potency entry in the assay with CP201, with CP203, in the assay with CP217, with CP237, in the assay on CP250 and with CP256 was “inactive” each time. Also, the Potency result in the assay with CP268, in the assay on CP297, in the assay on CP305, in the assay with CP325, in the assay on HB3 and in the assay with PC15 was “inactive” throughout. For the same compound, the Potency entry with PC49 and in the assay on TAB109 was “inactive” in each case.
